From PubChem BioAssay (Tox21)
Several values for one entry are separate records, joined by “and”; a condition that tells them apart may be missing. Identical values can stand only once. Inconclusive results are not listed. Activity calls are given as the source filed them. Calls follow the shape of the dose curve; as a rule, active = well fitted curve in the direction sought with a large enough effect in the repeat runs; inconclusive = weak or mixed curves; inactive = no such curve, though single readings can be large; an effect the other way counts as inactive or inconclusive.

Assays:
[1] = qHTS RealTime-Glo MT Cell Viability Assay in HEK293 cells - 16 hour (AID 1224872); also: nearly all actives have a fitted effect of over 50% in size; also: potency is read from the fitted curve at half-maximal effect
Outline: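 Assay medium contained NanoLuc luciferase plus cell-permeant prosubstrate, added with HEK293 cells at 600 cells/well. After 5 h at 37 C/5% CO2 compounds were added; plates stayed at 37 C for 40 h with serial luminescence reads.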

[2] = qHTS RealTime-Glo MT Cell Viability Assay in HepG2 cells - 8 hour (AID 1224873); also: nearly all actives have a fitted effect of over 55% in size; also: potency is read from the fitted curve at half-maximal effect
Outline: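 HepG2 cells mixed with RealTime-Glo MT reagents (NanoLuc plus cell-permeant prosubstrate) were seeded at 600 cells/well, incubated 5 h at 37 C/5% CO2, then pinned with compounds in DMSO; nonlytic luminescence tracked viability during 40 h treatment.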

[3] = qHTS RealTime-Glo MT Cell Viability Assay in HEK293 cells - 40 hour (AID 1224874); conditions: RealTime-Glo luminescence; max response: stronger effect = lower value; also: nearly all actives have a fitted effect of over 50% in size; also: potency is read from the fitted curve at half-maximal effect
Outline: (§1)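 Tox21 screen in HEK293 using RealTime-Glo MT chemistry, with cells and reagent co-dispensed. Luminescence proportional to viable cell number was captured at intervals during 40 h compound exposure at 37 C.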

[4] = A CellTox Green Cytotoxicity Assay to monitor cytotoxicity in HepG2 cells - 16 hour (AID 1224876); also: nearly all actives have a fitted effect of over 45% in size; also: potency is read from the fitted curve at half-maximal effect
Outline: (§2)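 Nonlytic assay: viable cells exclude the dye, so fluorescence scales with cell death. HepG2 at 600 cells/well, compounds added after 5 h, signal read across 40 h.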

[5] = qHTS RealTime-Glo MT Cell Viability Assay in HepG2 cells - 32 hour (AID 1224877); also: nearly all actives have a fitted effect of over 55% in size; also: potency is read from the fitted curve at half-maximal effect
Outline: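 qHTS, HepG2, 600 cells/well, RealTime-Glo (NanoLuc + prosubstrate) added with cells; 5 h preincubation; DMSO compound addition; 37 C; luminescence at 0/8/16/24/32/40 h.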

[6] = qHTS RealTime-Glo MT Cell Viability Assay in HEK293 cells - 0 hour (AID 1224880); also: nearly all actives have a fitted effect of over 45% in size; also: potency is read from the fitted curve at half-maximal effect
Outline: as §1

[7] = A CellTox Green Cytotoxicity Assay to monitor cytotoxicity in HEK293 cells - 24 hour (AID 1224875); also: nearly all actives have a fitted effect of over 45% in size; also: potency is read from the fitted curve at half-maximal effect; as to activity change: series mostly up to about 77 µM
Outline: (§3)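 Seeding of HEK293 cells together with cytotoxicity dye preceded a 5 h incubation at 37 C/5% CO2. Test compounds in DMSO were then added and fluorescence monitored across 40 h.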

[8] = A CellTox Green Cytotoxicity Assay to monitor cytotoxicity in HepG2 cells - 24 hour (AID 1224878); also: nearly all actives have a fitted effect of over 45% in size; also: potency is read from the fitted curve at half-maximal effect
Outline: as §2

[9] = A CellTox Green Cytotoxicity Assay to monitor cytotoxicity in HepG2 cells - 40 hour (AID 1224879); also: nearly all actives have a fitted effect of over 40% in size; also: potency is read from the fitted curve at half-maximal effect
Outline: as §2

[10] = A CellTox Green Cytotoxicity Assay to monitor cytotoxicity in HEK293 cells - 40 hour (AID 1224871); also: nearly all actives have a fitted effect of over 45% in size
Outline: as §3
% is scaled to controls: 0 for no effect and ±100 for the full control effect.

Sc1nc2ccccc2s1
inactive: Potency [1] | Potency [2] | max response [3] 15.8% | Potency [4] | Potency [5] | Potency [6]

CCCCOC(=O)CO
inactive: Potency [1] | Potency [2] | max response [3] -0.491% | Potency [7] | Potency [4] | Potency [5] | Potency [8] | Potency [9]

OC[C@@H](O)[C@@H](O)CO
inactive: Potency [1] | Potency [2] | max response [3] 7.59% | Potency [7] | Potency [5] | Potency [8] | Potency [9]

COc1cc(/C=C/c2ccccc2)oc(=O)c1
inactive: Potency [10] | Potency [2] | Potency [7] | Potency [5] | Potency [8] | Potency [9] | Potency [6]

CCCCC/C=C\C/C=C\CCCCCCCC(=O)O
inactive: Potency [2] | max response [3] 6.43% and 5.51% | Potency [7] | Potency [4] | Potency [5] | Potency [8] | Potency [9] | Potency [6]

COc1ccc(NC(=O)CC(C)=O)cc1
inactive: Potency [2] | Potency [4] | Potency [5] | Potency [8] | Potency [9] | Potency [6]

Cc1cc(C(C)(C)C)c(O)c(C)c1Cn1c(=O)n(Cc2c(C)cc(C(C)(C)C)c(O)c2C)c(=O)n(Cc2c(C)cc(C(C)(C)C)c(O)c2C)c1=O
active: Potency [3] 21.9 µM
inactive: Potency [7] | Potency [4] | Potency [8] | Potency [9] | Potency [6]

O=C1OC2(c3ccc(O)cc3Oc3cc(O)ccc32)c2ccc(N=C=S)cc21
active: Potency [7] 17.7 µM | Potency [4] 15.8 µM | Potency [8] 15.8 µM | Potency [9] 15.8 µM | Potency [6] 44.4 µM

O=c1oc2cc(O)ccc2c2oc3cc(O)ccc3c12
inactive: Potency [2] | Potency [7] | Potency [4] | Potency [5] | Potency [8] | Potency [9]

Cc1ccc(O)c(O)c1
inactive: Potency [2] | Potency [4] | Potency [5] | Potency [8] | Potency [6]

Oc1cc(Cl)cc(Cl)c1Cl
inactive: Potency [2] | Potency [4] | Potency [5] | Potency [8] | Potency [9]

C[Si](Cl)(c1ccccc1)c1ccccc1
inactive: Potency [2] | Potency [7] | Potency [4] | Potency [5] | Potency [8] | Potency [9] | Potency [6]

O=C1CCc2ccc(OCCCCN3CCN(c4cccc(Cl)c4Cl)CC3)cc2N1
inactive: Potency [7] | Potency [4] | Potency [6]
active: Potency [3] 9.52 µM | Potency [9] 26.8 µM

O=C(O)CN(CCN(CC(=O)O)CC(=O)O)CC(=O)O
active: Potency [8] 1.74 µM | Potency [9] 1.96 µM
inactive: viability change, negative = cytotoxic [2] -13.2% [at 2.72 µM] | max response [3] 7.27% | activity change, negative = cytotoxic [5] 4.09% [at 2.72 µM]

Cc1cc(=O)oc2cc(O)cc(O)c12
inactive: Potency [1] | Potency [2] | Potency [5] | Potency [8] | Potency [9] | Potency [6]

CCC(C)(CCC(C)C)C(=O)[O][Sn]([CH3])([CH3])[O]C(=O)C(C)(CC)CCC(C)C (stereo unspecified)
inactive: Potency [2] | max response [3] 0.738% | Potency [7] | Potency [4] | Potency [5] | Potency [8] | Potency [9]

Nc1cc(Cl)c(O)c(Cl)c1
inactive: Potency [1] | max response [3] -1.5% | Potency [7] | Potency [4] | Potency [5] | Potency [8] | Potency [9] | Potency [6]

Clc1sc(Cl)c(Cl)c1Cl
inactive: Potency [2] | max response [3] 7.4% | Potency [7] | Potency [4] | Potency [5] | Potency [8] | Potency [9] | Potency [6]

CN1CCN(Cc2cc(-c3ccc4[nH]c(=O)oc4c3)co2)[C@@H](c2ccc(F)cc2)C1
active: Potency [8] 42 µM | Potency [9] 42 µM
inactive: Potency [2] | Potency [7] | Potency [6]

C#C[C@]1(OC(C)=O)CC[C@H]2[C@@H]3CCC4=C[C@@H](OC(C)=O)CC[C@@H]4[C@H]3CC[C@@]21C
inactive: Potency [2] | Potency [7] | Potency [4] | Potency [5] | Potency [8] | Potency [9] | Potency [6]
active: Potency [3] 21.3 µM

CCOC(=O)c1ccc(C2CCC(NC[C@H](O)COc3ccc(O)c(NS(C)(=O)=O)c3)CC2)cc1 (stereo partly specified)
active: Potency [1] 20.2 µM | Potency [3] 20.2 µM | Potency [5] 45.2 µM | Potency [8] 50.7 µM | Potency [9] 45.2 µM
inactive: Potency [6]

CN(C)c1ccc(C(=C2C=CC(=[N+](C)C)C=C2)c2ccc(N(C)C)cc2)cc1
active: Potency [1] 6.88 µM and 19.5 µM and 7.56 µM | Potency [2] 19.4 µM and 24.5 µM | Potency [5] 30.7 µM and 24.5 µM and 21.3 µM | Potency [8] 10.9 µM and 12.3 µM and 19 µM | Potency [9] 10.9 µM and 12.3 µM and 21.3 µM
inactive: Potency [7]

Cc1cc(C)c(/C=C2\C(=O)Nc3ccccc32)[nH]1
active: Potency [7] 10.7 µM | Potency [4] 16.9 µM | Potency [8] 19 µM | Potency [9] 19 µM
inactive: Potency [2] | max response [3] -3.94% | Potency [5] | Potency [6]

Cc1cc(C(C#N)c2ccc(Cl)cc2)c(Cl)cc1NC(=O)c1cc(I)cc(I)c1O (stereo unspecified)
inactive: Potency [1] | Potency [2] | Potency [7] | Potency [5] | Potency [8] | Potency [9] | Potency [6]

CCCc1ccc(OCC(=O)N2CCN(C(=O)COc3ccc(CCC)cc3OC)CC2)c(OC)c1
active: Potency [1] 9.52 µM | Potency [8] 26.8 µM | Potency [9] 21.3 µM
inactive: Potency [7] | Potency [6]

CNC(=O)c1ccccc1Sc1ccc2c(/C=C/c3ccccn3)n[nH]c2c1
inactive: Potency [7] | Potency [5] | Potency [8] | Potency [9]
active: Potency [3] 8.49 µM

CCCCCC(C)OC(=O)COc1ccc(Cl)c2cccnc12 (stereo unspecified)
inactive: Potency [2] | max response [3] -19.2% | Potency [7] | Potency [4] | Potency [5] | Potency [6]
